Measurements taken from PubChem BioAssay.
Values without a mark were called inactive. Entries that show only a call come without a potency. For some of these results: Potency and affinity values are given separately. The source made the active and inactive calls. Unless noted, no rule for the calls is given here.

How the values were obtained:
[1] = antimalarial activity against Dd2 strain (AID 2302;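 active = growth inhibition above 50% at the single 2 µM test dose, taken to imply half-maximal potency below 2 µM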); conditions: P. falciparum Dd2 in RBCs, LDH growth readout, 72 h; at 2 µM; hits give high values
[2] = HepG2 cytotoxicity, primary screen, cytotoxicity control for P. falciparum antimalarial project, cell-based, ATP luminescence (AID 2303;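 active = inhibition above 50%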); conditions: HepG2 viability, 24-48 h, at 10 µM, hits give high values
[3] = target: L-lactate dehydrogenase (Plasmodium falciparum (isolate CDC / Honduras)) (UniProt Q27743); assay: PfLDH activity inhibition – cell lysate, 3D7 strain, counter-screen for P. falciparum growth inhibition project (AID 2304); conditions: P. falciparum 3D7 crude extract, LDH APAD/NBT absorbance; at 2 µM; hits give high values
[4] = inhibition of 3D7 malaria parasite growth – strain 3D7 (AID 2306); conditions: P. falciparum 3D7 erythrocytic growth, LDH absorbance, 72 h; at 2 µM; hits give high values
[5] = target: Calcium-dependent protein kinase 1 (Plasmodium falciparum (isolate 3D7)) (UniProt P62344); assay: PfCDPK1 kinase inhibitors, biochemical, TCAMS library (AID 1159585; cut-off not given, nearly all actives have IC50 up to about 0.98 µM;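 also: inhibitors leave more ATP so luminescence rises with inhibition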); conditions: recombinant PfCDPK1, Kinase-Glo ATP depletion luminescence
[6] = target: Plasmodium falciparum protein kinase 6 (PK6, PF3D7_1337100) (UniProt Q8IDW1); assay: PfPK6 kinase inhibitors, biochemical, TCAMS library (AID 1159586); conditions: recombinant PfPK6, Kinase-Glo ATP depletion luminescence
[7] = target: Protein kinase 7 (PK7), Plasmodium falciparum 3D7 (PF3D7_0213400) (UniProt Q7YTF7); assay: inhibition of Plasmodium PK7 catalytic activity – biochemical, TCAMS antimalarial set, Kinase-Glo luminescence (AID 1159587); conditions: recombinant PfPK7, Kinase-Glo ATP depletion luminescence
[8] = target: Calcium-dependent protein kinase 4 (Plasmodium falciparum (isolate 3D7)) (UniProt Q8IBS5); assay: PfCDPK4 kinase inhibitors, biochemical, TCAMS library (AID 1159588; cut-off not given, nearly all actives have IC50 up to about 0.91 µM); conditions: recombinant PfCDPK4, Kinase-Glo ATP depletion luminescence
Calcium-dependent protein kinase 4 (Plasmodium falciparum (isolate 3D7)), sequence (Q8IBS5 whole entry, looked up): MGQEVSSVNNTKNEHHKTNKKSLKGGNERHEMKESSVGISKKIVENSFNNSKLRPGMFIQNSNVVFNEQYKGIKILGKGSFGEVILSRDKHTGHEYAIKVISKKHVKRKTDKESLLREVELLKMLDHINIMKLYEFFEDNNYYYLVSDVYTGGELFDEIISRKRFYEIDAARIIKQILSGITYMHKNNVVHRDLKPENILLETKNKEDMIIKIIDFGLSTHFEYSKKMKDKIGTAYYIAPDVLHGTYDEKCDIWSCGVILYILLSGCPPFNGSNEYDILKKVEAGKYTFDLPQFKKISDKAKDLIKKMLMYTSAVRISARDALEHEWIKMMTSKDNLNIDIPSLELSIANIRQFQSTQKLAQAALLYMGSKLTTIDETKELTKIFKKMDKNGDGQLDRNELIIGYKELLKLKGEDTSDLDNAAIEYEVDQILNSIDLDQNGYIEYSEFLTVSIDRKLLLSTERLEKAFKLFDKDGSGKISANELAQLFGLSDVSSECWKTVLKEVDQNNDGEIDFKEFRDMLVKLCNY

L-lactate dehydrogenase (Plasmodium falciparum (isolate CDC / Honduras)), sequence (Q27743 whole entry, looked up): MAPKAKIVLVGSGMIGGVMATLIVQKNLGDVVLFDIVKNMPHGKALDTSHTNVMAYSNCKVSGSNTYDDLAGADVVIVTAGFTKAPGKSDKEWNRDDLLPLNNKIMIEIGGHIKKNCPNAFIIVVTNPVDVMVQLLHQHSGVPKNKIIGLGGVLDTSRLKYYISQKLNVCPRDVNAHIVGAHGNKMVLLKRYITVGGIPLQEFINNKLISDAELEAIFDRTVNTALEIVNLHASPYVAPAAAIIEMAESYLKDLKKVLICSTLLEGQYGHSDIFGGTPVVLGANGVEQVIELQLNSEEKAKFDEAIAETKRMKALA
Calcium-dependent protein kinase 1 (Plasmodium falciparum (isolate 3D7)), sequence (P62344 whole entry, looked up): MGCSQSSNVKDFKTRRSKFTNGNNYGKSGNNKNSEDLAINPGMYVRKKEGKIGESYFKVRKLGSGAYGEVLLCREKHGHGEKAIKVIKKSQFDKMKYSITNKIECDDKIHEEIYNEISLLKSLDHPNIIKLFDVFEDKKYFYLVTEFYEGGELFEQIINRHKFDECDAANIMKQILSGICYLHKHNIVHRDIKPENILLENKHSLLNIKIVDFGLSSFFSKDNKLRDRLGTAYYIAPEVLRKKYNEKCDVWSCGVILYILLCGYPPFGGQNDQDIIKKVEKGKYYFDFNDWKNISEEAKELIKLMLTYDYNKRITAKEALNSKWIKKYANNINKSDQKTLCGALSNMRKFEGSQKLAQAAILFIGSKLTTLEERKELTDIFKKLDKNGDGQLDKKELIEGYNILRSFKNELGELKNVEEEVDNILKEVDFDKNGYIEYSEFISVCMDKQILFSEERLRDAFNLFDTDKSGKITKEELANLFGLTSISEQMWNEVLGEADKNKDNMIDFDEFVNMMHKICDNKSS
Plasmodium falciparum protein kinase 6 (PK6, PF3D7_1337100), sequence (Q8IDW1 1-305): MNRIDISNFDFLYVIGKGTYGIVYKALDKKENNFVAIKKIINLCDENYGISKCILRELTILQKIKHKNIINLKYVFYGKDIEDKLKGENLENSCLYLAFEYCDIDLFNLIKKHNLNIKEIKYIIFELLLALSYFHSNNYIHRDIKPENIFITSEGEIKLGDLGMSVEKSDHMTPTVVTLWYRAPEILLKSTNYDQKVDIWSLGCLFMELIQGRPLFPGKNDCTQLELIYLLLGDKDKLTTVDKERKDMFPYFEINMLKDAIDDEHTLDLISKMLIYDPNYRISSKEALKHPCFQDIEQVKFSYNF
Protein kinase 7 (PK7), Plasmodium falciparum 3D7 (PF3D7_0213400), sequence (Q7YTF7 1-343): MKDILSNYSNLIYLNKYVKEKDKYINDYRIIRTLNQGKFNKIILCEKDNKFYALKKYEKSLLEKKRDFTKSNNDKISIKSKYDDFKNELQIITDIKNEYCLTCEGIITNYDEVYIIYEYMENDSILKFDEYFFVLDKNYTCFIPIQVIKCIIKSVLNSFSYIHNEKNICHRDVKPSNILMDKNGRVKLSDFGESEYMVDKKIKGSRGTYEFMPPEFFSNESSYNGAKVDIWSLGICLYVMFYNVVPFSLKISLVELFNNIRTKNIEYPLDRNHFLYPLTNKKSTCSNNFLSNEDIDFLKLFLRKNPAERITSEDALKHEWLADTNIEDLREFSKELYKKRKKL

SMILES | growth inhibition [1] | inhibition [2] | inhibition [3] | growth inhibition [4] | outcome [5] | outcome [6] | outcome [7] | outcome [8]
Cc1c(CNCCCNc2cc(=O)c3ccccc3[nH]2)sc(-c2ccco2)c1Br | 39% | -4% | -1% | 93% (active) | inactive | inactive | inactive | inactive
COc1ccc2ccccc2c1CNCCCCCCNCc1c(OC)ccc2ccccc12 | 35% | 99% (active) | -2% | 101% (active) | inactive | inactive | inactive | inactive
Cc1nc2nc(N)nc(N)c2c(C)c1Cc1ccccc1Br | 2% | 65% (active) | 1% | 92% (active) | inactive | inactive | inactive | inactive
Clc1ccc2nc(-c3cccnc3)[nH]c2c1 | 97% (active) | -11% | 2% | 92% (active) | inactive | inactive | inactive | inactive
Cc1cc(N2CCCC2)nc(Nc2ccc(NC(=O)CC(C)C)cc2)n1 | 53% (active) | 37% | -1% | 95% (active) | inactive | inactive | inactive | inactive
COc1ccc2nccc([C@@H](O)CN3CCC(NC[C@H](Cc4ccccc4)NC(=O)OC(C)(C)C)CC3)c2c1 | 86% (active) | 18% | 6% | 98% (active) | inactive | inactive | inactive | inactive
N#Cc1ccc(-c2ccc(OCC(O)CN3CCCN(C(=O)C(c4ccc5c(c4)OCO5)N4CCN(C/C=C/c5ccccc5)CC4)CC3)cc2)cc1 (stereo not drawn) | 77% (active) | 25% | 3% | 99% (active) | inactive | inactive | inactive | inactive
CN(CCC(CCN1CCC(c2c[nH]c3ccccc23)CC1)c1ccccc1)C(=O)Nc1ccc(Cl)c(Cl)c1 (stereo not drawn) | 21% | 50% (active) | 3% | 91% (active) | inactive | inactive | inactive | inactive
Cc1ccnc(NC(c2cccc(OCc3ccccc3)c2)c2ccc3cccnc3c2O)c1 (stereo not drawn) | 88% (active) | 26% | -2% | 95% (active) | inactive | inactive | inactive | inactive
CCCCN(CCCC)CCNC(=O)c1cc(OC(F)(F)F)ccc1O | 90% (active) | 8% | -8% | 93% (active) | inactive | inactive | inactive | inactive
COC(=O)c1ccc2nc(-c3ccc(/C=C/C(=O)NC4CCN(Cc5ccccc5)CC4)cc3)[nH]c2c1 | 88% (active) | 12% | -5% | 100% (active) | inactive | inactive | inactive | inactive
O=C(CSc1nccn1Cc1ccco1)Nc1cc(C(F)(F)F)ccc1Cl | 66% (active) | 9% | -4% | 91% (active) | inactive | inactive | inactive | inactive
Cc1ccc(C(=O)Nc2ccc(Cl)c(N3CCN(CCc4ccccc4)CC3)c2)cc1 | 14% | 17% | -7% | 90% (active) | inactive | inactive | inactive | inactive
CCN1CCN(c2ccc(Nc3ccnc4ccc(Br)cc34)cc2)CC1 | 86% (active) | 37% | 2% | 98% (active) | inactive | inactive | inactive | inactive
CCN1CCN(CCCNc2c3ccc(Cl)cc3nc3ccc(O)cc23)CC1 | 1% | 32% | -3% | 103% (active) | inactive | inactive | inactive | inactive
CC(C)N1CCC(Oc2ccc(CN3CCN(C(c4ccccc4)c4ccc(Cl)cc4)CC3)cc2)CC1 (stereo not drawn) | 46% | 44% | 4% | 97% (active) | inactive | inactive | inactive | inactive
O=C(Cn1c(CCc2cccc(F)c2F)cc(=O)c2cccnc21)N(CCN1CCCC1)Cc1ccc(-c2ccc(C(F)(F)F)cc2)cc1 | 64% (active) | 48% | -3% | 99% (active) | inactive | inactive | inactive | inactive
CN(C)CCN(C)Cc1cccc(-c2ccc3c(Nc4cc(O)c(Cl)cc4F)ccnc3c2)c1 | 70% (active) | 14% | -5% | 101% (active) | inactive | inactive | inactive | inactive
Cn1cc(CN2CCCC(COC(c3ccc(F)cc3)c3ccc(F)cc3)C2)cn1 (stereo not drawn) | 100% (active) | 15% | 4% | 98% (active) | inactive | inactive | inactive | inactive
COc1cc(C)nc2ccc(NC(=O)Nc3ccc4nc(C)cc(OC)c4c3)cc12 | 83% (active) | 79% (active) | -7% | 102% (active) | inactive | inactive | inactive | inactive
N=C(N)c1ccc(NCc2cccc(C(=O)O)c2)cc1 | 79% (active) | 7% | -2% | 84% (active) | inactive | inactive | inactive | inactive

SMILES | growth inhibition [1] | inhibition [2] | inhibition [3] | growth inhibition [4] | outcome [5] | outcome [6] | outcome [7] | outcome [8]
CCc1cccc(-n2nc(OCC(=O)NC3CCCC3)c3cccnc32)c1 | 13% | 2% | -4% | 94% (active) | inactive | inactive | inactive | inactive
N#Cc1ccc(/C=C/C(=O)NCCCCCN2CCN(C(=O)Nc3ccc(Cl)c(C(F)(F)F)c3)CC2)cc1 | -7% | 42% | -1% | 94% (active) | inactive | inactive | inactive | inactive
CC(C)NCc1cccc(-c2cccc(NC(=O)c3cccc(C#N)c3)c2)c1 | 22% | 12% | -4% | 99% (active) | inactive | inactive | inactive | inactive
COc1ccc(C(=O)NCc2ccccc2-c2ccc(C(C)(C)C)cc2)cc1O | 97% (active) | 10% | 1% | 99% (active) | inactive | inactive | inactive | inactive
COc1ccccc1-c1ccc2nnc(SCC(=O)Nc3ccc4c(c3)OCCO4)n2n1 | 5% | 9% | -7% | 99% (active) | inactive | inactive | inactive | inactive
FC(F)(F)c1cc(Nc2ccc(Oc3ccccc3)cc2)c2cc(-c3ccncc3)ccc2n1 | 70% (active) | -12% | -2% | 102% (active) | inactive | inactive | inactive | inactive
CC(=O)Nc1ccc(CN2CCC(NC(=O)c3ccc(-c4cccc(C(F)(F)F)c4)s3)CC2)cc1 | 16% | 35% | -3% | 100% (active) | inactive | inactive | inactive | inactive
NC1=NC2(CCCC2)N(c2ccc(Cl)cc2)C(N)=N1 | -1% | -8% | -6% | 97% (active) | inactive | inactive | inactive | inactive
c1ccc2c(Nc3ccc(Oc4ccc(Nc5c6ccccc6nc6ccccc56)cc4)cc3)c3ccccc3nc2c1 | 99% (active) | 21% | -2% | 101% (active) | inactive | inactive | inactive | inactive
CN(C)c1ccc(CN2CCC(NC(=O)c3ccc(-c4cccc(C(F)(F)F)c4)s3)CC2)cc1 | 40% | 90% (active) | -4% | 97% (active) | inactive | inactive | inactive | inactive
O=C(/C=C/c1ccc(Cl)c(Cl)c1)N1CCC(CCN2CCC(c3c[nH]c4ccccc34)CC2)CC1 | 44% | 56% (active) | -3% | 100% (active) | inactive | inactive | inactive | inactive
O=c1cc(NCCCNC2CCOc3c(I)cc(Cl)cc32)[nH]c2ccccc12 (stereo not drawn) | 48% | -10% | -1% | 96% (active) | inactive | inactive | inactive | inactive
Cc1ccccc1C1CCN(c2ncc(C(=O)NC3CC3)cc2Cl)CC1 | 96% (active) | 22% | -1% | 96% (active) | inactive | inactive | inactive | inactive
CCOc1ccccc1CON1C(N)=NC(N)=NC1(C)C | 1% | 66% (active) | -2% | 90% (active) | inactive | inactive | inactive | inactive
CC(C)CCN1CCC(Oc2ccc(NC(=O)c3ccc4ncccc4c3)cc2Cl)C1 (stereo not drawn) | 14% | 33% | -4% | 95% (active) | inactive | inactive | inactive | inactive
COc1ccc(-c2cccc(NC(=O)c3ccc(C#N)cc3)c2)cc1CNC(C)C | 14% | 25% | -1% | 100% (active) | inactive | inactive | inactive | inactive
COc1ccc(NC(=O)C2c3ccccc3C(=O)N(C3CCCC3)C2c2cccs2)c(OC)c1 (stereo not drawn) | 54% (active) | 3% | 4% | 84% (active) | inactive | inactive | inactive | inactive
O=C1c2ccccc2-n2c1nc1ccccc1c2=O | 80% (active) | 9% | 4% | 93% (active) | inactive | inactive | inactive | inactive
CCN(CCCN1CCCCC1)c1cc(C)nc(Nc2ccc(C)cc2C(F)(F)F)n1 | 35% | 23% | -2% | 101% (active) | inactive | inactive | inactive | inactive
Cc1cc(NCCC(=O)NCCOc2ccccc2)nc(NCc2ccccc2C)n1 | 29% | 17% | 0% | 92% (active) | inactive | inactive | inactive | inactive
